# Results: PubChem BioAssay AID1508600 (Functional Genomics Laboratory (NCATS/FGL), 2020)
# Screen size: about 53,000 sequences; about 3,700 (7%) were called active.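 How the source made its calls: active means gene knockdowns whose robust z-score for IL-1 alpha signal is at least 2 or at most -2, so actives lie on both sides; inactive means the rest.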 The sample as a whole holds a higher share of actives than the screen did.
# Assay: Components of the Cytosolic LPS Sensing Pathway: Gene Identification via Genome-wide siRNA Screen;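 further: robust z of the log signal after scaling to non-targeting control siRNA wells of the plate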
# Settings: RAW264.7 macrophages, IL-1a HTRF, actives lie on both sides, screened at 100 nM (by protocol), cells primed 5 h with Pam3CSK4 first
# Procedure, shortened: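 Cells (RAW264.7, 1×10^4 per well) were transfected with siRNA at 100 nM and cultured 48h at 37 degrees C. Pam3CSK4 was added for 5 hours; LipidA transfection followed for 24 hour. IL-1a was then measured by HTRF.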
row,Sequence,z-score
1,GGACAUUGUCUACAAGUUGTT against Pcgf2,1.12 (inactive)
2,CCAAGUAAUUCCUACUACUTT against Olfr1100,-0.25 (inactive)
3,GGGUUCAAAACUAUGGAUATT against Stk26,0.575 (inactive)
4,GGCUUUCAUGUGCCGUUUUTT against Gstm5,2.39 (active)
5,CGAGCAUUCACCGUACGUATT against Id4,0.0542 (inactive)
6,GGGAGGUUACUAUGGAGACTT against Mia,1.68 (inactive)
7,GGACUGACUGGCUUCAUUGTT against Atl2,-2.52 (active)
8,CCACCUGUGCUACCACUUATT against Rexo4,-2.34 (active)
9,CGCUAUGAGGCAGCUAAUUTT against Psma6,-2.27 (active)
10,GGUUGUUAUGGUCUCAUAUTT against Lrrc40,-0.62 (inactive)
11,GGAAUUUAAGGAAGCUGCUTT against Homer1,-0.698 (inactive)
12,GCUGUGAUCAGGACGAGAATT against Stx2,0.187 (inactive)
13,GGCCCAUCUGAGGAAGCUUTT against Magea4,-1.55 (inactive)
14,CCGGACCUCUGCGCAAUUUTT against Npb,0.289 (inactive)
15,GGACUGUGCAGUUAUUGUCTT against Psma6,-2.17 (active)
16,CGGUCAUUAAUGAAGCCUGTT against Pamr1,2.65 (active)
17,CGGUGACGACGGAAUUCUATT against Cpne4,-1.42 (inactive)
18,GCCUGUGUAUUACUUUUUUTT against Sned1,-0.786 (inactive)
19,GGCUAAUGCUCCUUCAUGUTT against Myo18a,-0.439 (inactive)
20,GGCCAACACUCAGAAAAGGTT against Zfp474,1.59 (inactive)
21,GGAAAGUCCUUCAUCAGCATT against Cep120,-2.91 (active)
22,GGAAAAACGAUACUUGAUUTT against Gria3,-0.751 (inactive)
23,GCAUGUAGUAUGGUAACACTT against Akr1b7,-1.78 (inactive)

row,Sequence,z-score
1,CGGUGGAAAUACCAGGAUGTT against Tshb,0.406 (inactive)
2,UUGAACAGUGGAACAAUGATT against Fbxo27,2.59 (active)
3,CCUUGCACGACAUUUUACUTT against Idnk,0.313 (inactive)
4,GGAAGAAUUCUUGAAGAUGTT against Cetn4,1.13 (inactive)
5,GCAAGGAAAAUCUAUACCGTT against Rgs2,-0.954 (inactive)
6,GGCUGUCAGAACCAACUACTT against Tshb,0.214 (inactive)
7,CCUACCUUCAUUCGCUUCGTT against Cpz,2.61 (active)
8,GGGCAACUAUUGAUGAGGUTT against Acap3,-0.138 (inactive)
9,GCACGACUACUUCUCAAAUTT against Prpf6,0.376 (inactive)
10,GGGAAUAUCACAGGUGCCATT against Axl,-0.737 (inactive)
11,GGCAGAUCAGAAUUGAAUUTT against Fgd6,-0.528 (inactive)
12,GGUGCAGUUUCUCCUCUUUTT against Pla1a,2.09 (active)
13,CCUAAUUGAAAUCAGCAGUTT against Hip1r,1.14 (inactive)
14,GGAAGCAAAAUAAAGAAACTT against Myo1e,0.109 (inactive)
15,GCAACUGAGAGAUGUCAUCTT against Gbp6,-0.806 (inactive)
16,GGAGCAGCUGAGAGAAAAATT against Ccdc144b,-0.413 (inactive)
17,GGAGUGUGAGGUCCUCUCUTT against Sdsl,1.85 (inactive)
18,GGCUCAAGCUAUGAAGAGATT against Gstm4,-0.195 (inactive)
19,GCUAGUCAGAAGAAGUACUTT against Actrt2,-0.402 (inactive)
20,GGAGUACAUGGUGAUGUUGTT against Prss43,-2.6 (active)
21,GCAACUUGUUAGUGGACUCTT against Olfr620,-1.08 (inactive)
22,GGUUACAAAAGAACCAGAUTT against Pik3c2g,1.66 (inactive)
23,GCUGUUACCCUUAUGCAGCTT against Supt7l,0.486 (inactive)

row,Sequence,z-score
1,GCCUCCUGAAUGAUGACAUTT against Klk1b24,-0.97 (inactive)
2,GGUUCUGAACACAUUUCCATT against Cyp2d13,-1.07 (inactive)
3,GCAGUUGAGACAAUAUGUCTT against Trim31,-1.8 (inactive)
4,CCUAAAUUUGAGGUAACCUTT against Zbtb21,0.571 (inactive)
5,GGAGUUUCAACUCUUCUUCTT against Necab2,-0.576 (inactive)
6,GCUAAAAGGUAAGUACUUCTT against Lncpint,0.981 (inactive)
7,CCAAGGGUUAAGUCUUCAUTT against Zranb1,0.738 (inactive)
8,GGAUGCUGACAAAAAUAUCTT against Iars,0.447 (inactive)
9,GGACACCUGAAGUUAGUUUTT against Ndufaf1,0.622 (inactive)
10,GGAUGUGGAGUCACUGAUGTT against Ccdc91,-0.863 (inactive)
11,GGGAUUUUGUGAUGUCCGCTT against Mmp23,0.422 (inactive)
12,GCUUGUGUUUUAGAGCCGCTT against Mat1a,0.653 (inactive)
13,GCACUGGACCAAAGAACGGTT against Cercam,1.14 (inactive)
14,GGACCCAUGAGGUUAACUUTT against Tbc1d22a,0.922 (inactive)
15,GCACCAUUUUAAGAUCUGCTT against Prr13,0.238 (inactive)
16,CCGUAACCCAGAAAAUGUATT against Eva1a,-2.01 (active)
17,GGAACAAGGUAAAAUACAUTT against Nthl1,3.88 (active)
18,GGGAUCCUUAAUAUUUUGATT against Dazap2,1.66 (inactive)
19,GGCUAUGCAGAUGGUACCUTT against Vil1,0.871 (inactive)
20,CCACAGUCUAUUCAAACUUTT against Ncapd3,-1.12 (inactive)
21,GGUCAUGGAUGUCACAGAGTT against Mink1,-2.17 (active)
22,GCUAAUGGUCCAUUGAUAUTT against Btn2a2,0.229 (inactive)
23,GAUUAGCAUCCAUGAACACTT against Tcl1b2,2.16 (active)
